“And” between values parts separate entries of the source, which are not always exact repeats. Equal values may be shown once. Inconclusive results are not listed. The source made the active and inactive calls. Unless noted, calls come from the whole dose curve; as a rule, active = well fitted curve in the direction sought with a large enough effect; inconclusive = small, poorly fitted or top-dose-only effect, or another doubt; inactive = no such curve, though single readings can be large; an effect the other way counts as inactive or inconclusive.
Tests used:
[1] = Cell Viability - SH-SY5Y (AID 544); note: nearly all actives have a fitted effect of over 55% in size
Outline: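 Human neuroblastoma SH-SY5Y cells (1500/well) in complete medium were exposed to compounds for 40 hr at 37 °C; intracellular ATP was then quantified by CellTiter-Glo luminescence after 20 min at room temperature. AC50 came from Hill-equation concentration-response fits.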

[2] = Cellular Toxicity (caspase-3) Jurkat (AID 655); conditions: Jurkat caspase-3 activation, luminescence, DMSO = 0%, tamoxifen = 100%; at 92.2 µM (top of the series);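 note: cells exposed to compound for 16 h at 37 °C before reading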
Outline: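 Luminescent caspase-3/7 readout (aminoluciferin substrate cleavage) in human T-cell leukemia Jurkat cells after 16 hr compound exposure. Concentration-response normalized to DMSO and 100 uM tamoxifen; AC50 by standard Hill equation.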

[3] = Cellular Toxicity (caspase-3) N2a (AID 665);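 note: compound exposure lasted 16 h at 37 °C before readout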
Outline: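 Mouse N2a neuroblastoma cells (1500/well) were treated with compounds for 16 h at 37 °C, then caspase-3/7 activity was read by Caspase-Glo luminescence after 1 h at room temperature. Data were normalized to DMSO and 10 uM staurosporine; AC50 from Hill fits.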

[4] = molecular target: Cytochrome P450 3A4 (Homo sapiens) (UniProt P08684); assay: qHTS Assay for Inhibitors and Substrates of Cytochrome P450 3A4 (AID 884); note: nearly all actives have a fitted effect of over 50% in size; note: potency is the fitted concentration of half-maximal effect
Outline: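 20 nM human CYP3A4 with 25 uM Luciferin-PPXE (at KM) in 200 mM KPO4, preincubated 10 min with compound; NADPH regeneration started a 60 min RT reaction. Luciferin detected by luminescence, normalized to 57 uM ketoconazole as full inhibition.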

[5] = MultiTox-Fluor Cytotoxicity Assay - LYMP1-003 - Live Cells (AID 962);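 note: 0% = DMSO only and full loss = 92 µM tetraoctylammonium bromide; cytotoxic hits lower the live-cell protease signal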
Outline: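 LYMP1-003 human lymphoblastoid cells (2500/well) in complete medium were preincubated 5 hr at 37 C, then exposed to compounds for 16 hr at 37 C. Live-cell protease cleavage of GF-AFC read by fluorescence (Ex/Em 405/510); AC50 from Hill fits.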

[6] = Cell Viability - LYMP1-003 - Assay at 40 hr (AID 964); note: nearly all actives have a fitted effect of over 60% in size; note: potency is the fitted concentration of half-maximal effect
Outline: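 Human lymphoblastoid LYMP1-003 cells, 2500/well in complete medium, rested 5 hr at 37 C, then exposed to compounds for 40 hr at 37 C. Viability read as intracellular ATP by CellTiter-Glo luminescence; AC50 from Hill fits of concentration-response data.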

[7] = Cell Viability - LYMP2-005 (AID 967);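 note: plate controls were DMSO only for no effect and 92 µM tetraoctylammonium bromide control for full effect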
Outline: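 Steps: seed 2500 LYMP2-005 cells/well, incubate 5 h at 37 C, add compound, incubate 24 h at 37 C, add CellTiter-Glo, wait 30 min at RT, read luminescence. Concentration-response data fitted to Hill equation for AC50.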

[8] = Cell Viability - LYMP2-011 (AID 969);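 note: 0% = DMSO only and full inhibition = 92 µM tetraoctylammonium bromide; nearly all actives have a fitted effect of over 60% in size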
Outline: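 Human lymphoblastoid cells (2500/well) were plated in complete medium, preincubated 5 hr at 37 C, then exposed to compounds for 24 hr at 37 C. Intracellular ATP was read by CellTiter-Glo luminescence, and AC50 came from Hill-equation concentration-response fits.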

[9] = Cell Viability - LYMP2-013 (AID 970);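 note: 0% = DMSO only and full inhibition = tetraoctylammonium bromide control; nearly all actives have a fitted effect of over 55% in size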
Outline: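 Human lymphoblastoid cells, 2500/well, were preincubated 5 hr at 37 C, then treated with compounds for 24 hr at 37 C in complete medium. Intracellular ATP was read by CellTiter-Glo luminescence; AC50 from Hill-equation fits of concentration-response data.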

[10] = Cell Viability - LYMP2-017 (AID 972); note: % is set by controls: 0 for no effect and ±100 for the full control effect; nearly all actives have a fitted effect of over 55% in size
Outline: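 Human lymphoblastoid cells (2500/well) were seeded in complete medium, held 5 hr at 37 C, then exposed to compounds for 24 hr at 37 C. Intracellular ATP was read by CellTiter-Glo luminescence after 30 min at room temperature, with AC50 values from Hill-equation fits.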

[11] = Cell Viability - LYMP2-007 (AID 979);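 note: cells exposed to compound for 24 h before reading; 0% = DMSO only and the negative end = 92 µM tetraoctylammonium bromide; nearly all actives have a fitted effect of over 60% in size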
Outline: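 Human lymphoblastoid cells (2500/well) were plated in complete medium, incubated 5 hr at 37 C, then exposed to compounds for 24 hr at 37 C. Intracellular ATP was read by CellTiter-Glo luminescence after 30 min at room temperature; AC50 from Hill fits.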

[12] = Cell Viability - LYMP2-010 (AID 981); note: % is set by controls: 0 for no effect and ±100 for the full control effect; nearly all actives have a fitted effect of over 55% in size
Outline: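 Human lymphoblastoid LYMP2-010 cells (2500/well) were preincubated 5 hr at 37 C, then exposed to compounds for 24 hr at 37 C in complete medium. Intracellular ATP was measured by CellTiter-Glo luminescence after 30 min at room temperature; AC50 from Hill-fitted concentration-response.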

[13] = Cell Viability - LYMP2-012 (AID 982)
[14] = Cell Viability - LYMP2-018 (AID 985);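 note: compound exposure lasted 24 hr at 37 °C; plate controls were DMSO only for no effect and tetraoctylammonium bromide at 92 µM for full effect; nearly all actives have a fitted effect of over 50% in size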
Outline: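 Human lymphoblastoid cells (2500/well) were pre-incubated 5 hr at 37 C, then exposed to compounds for 24 hr at 37 C in complete medium. Viability was read as intracellular ATP by CellTiter-Glo luminescence; AC50 values came from Hill-equation fits.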

[15] = Cell Viability - LYMP2-020 (AID 986)
Outline: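 Human lymphoblastoid cells, 2500/well, were pre-incubated 5 hr at 37 C, then exposed to compounds for 24 hr at 37 C in complete medium. Intracellular ATP was read by CellTiter-Glo luminescence, and AC50 was derived by Hill fitting of concentration-response data.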

[16] = Cell Viability - LYMP2-022 (AID 987)
Outline: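 Human lymphoblastoid cells, 2500/well, preincubated 5 hr at 37 C, then exposed to compounds over a concentration range for 24 hr at 37 C in complete medium. Viability read as intracellular ATP by CellTiter-Glo luminescence after 30 min at room temperature; AC50 from Hill fits.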

[17] = Cell Viability - LYMP2-024 (AID 988);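 note: plate controls were DMSO only for no effect and 92 µM tetraoctylammonium bromide for full effect; nearly all actives have a fitted effect of over 60% in size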
Outline: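 Human lymphoblastoid cells (2500/well) in complete medium were preincubated 5 hr at 37 C, then exposed to compounds for 24 hr at 37 C. Intracellular ATP was read by CellTiter-Glo luminescence; AC50 from Hill-equation fits of concentration-response data.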

[18] = molecular target: Retinoic acid receptor RXR-alpha (Homo sapiens) (UniProt P19793); assay: qHTS assay for small molecule antagonists of retinoid X receptor alpha signaling (AID 588546; active = well fitted inhibition curve with a large enough effect in the signal ratio, with a control signal flat, not every such curve was filed as active; the % refers to the signal ratio;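 note: cells stimulated with 9-cis-retinoic acid as agonist; % is set by controls: 0 for no effect and ±100 for the full control effect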); conditions: HEK293T RXRa-UAS-bla, beta-lactamase ratio, antagonist mode
Outline: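 Beta-lactamase reporter inhibition, read as CCF4 fluorescence ratio (ex 405, em 460/530 nm) after 2 h at RT. HEK293T UAS-bla cells, 2500/well, were stimulated with 9-cis-RA at 500 or 100 nM final alongside test compound for 18 h at 37 C.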

[19] = qHTS assay for environmental chemicals that activate the Aryl hydrocarbon Receptor (AhR) signaling pathway (AID 651777); conditions: 1A2-DRE human hepatoma cells, luciferase, 24 h; activation: hits give high values; note: % of control where 0% means no effect; nearly all actives have a fitted effect of over 15% in size
Outline: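 Quantitative HTS in stably transfected human liver-derived cells whose luciferase gene sits downstream of the CYP1A2 promoter and dioxin response element. After 24 hr exposure at 37 C, One-Glo luminescence was measured.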

[20] = qHTS assay for small molecule disruptors of the mitochondrial membrane potential - 5 hr assay (AID 651755; calls by dose curve; note: % is set by controls: 0 for no effect and ±100 for the full control effect; nearly all actives have a fitted effect of over 40% in size)
Outline: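 HepG2 cells (2,000/well), attached overnight, exposed to compound 5 hr at 37C, then Mito-MPS dye 30 min. Fluorescence read for monomers (490/535 nm) and aggregates (540/590 nm).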

Chain of Cytochrome P450 3A4 (Homo sapiens) (P08684 whole entry, looked up): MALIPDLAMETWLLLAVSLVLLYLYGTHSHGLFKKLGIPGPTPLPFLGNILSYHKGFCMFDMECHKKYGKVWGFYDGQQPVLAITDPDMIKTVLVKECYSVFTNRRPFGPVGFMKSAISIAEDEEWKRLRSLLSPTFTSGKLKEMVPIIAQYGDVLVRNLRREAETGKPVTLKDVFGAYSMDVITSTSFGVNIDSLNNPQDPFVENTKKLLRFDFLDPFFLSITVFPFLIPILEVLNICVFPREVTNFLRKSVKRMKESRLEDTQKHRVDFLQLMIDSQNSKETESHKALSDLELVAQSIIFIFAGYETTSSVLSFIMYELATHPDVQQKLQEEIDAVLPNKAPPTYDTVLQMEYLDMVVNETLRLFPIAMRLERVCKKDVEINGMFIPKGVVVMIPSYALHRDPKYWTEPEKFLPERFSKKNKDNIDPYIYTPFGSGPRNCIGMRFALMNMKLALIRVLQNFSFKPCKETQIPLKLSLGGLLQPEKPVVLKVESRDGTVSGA
Chain of Retinoic acid receptor RXR-alpha (Homo sapiens) (P19793 whole entry, looked up): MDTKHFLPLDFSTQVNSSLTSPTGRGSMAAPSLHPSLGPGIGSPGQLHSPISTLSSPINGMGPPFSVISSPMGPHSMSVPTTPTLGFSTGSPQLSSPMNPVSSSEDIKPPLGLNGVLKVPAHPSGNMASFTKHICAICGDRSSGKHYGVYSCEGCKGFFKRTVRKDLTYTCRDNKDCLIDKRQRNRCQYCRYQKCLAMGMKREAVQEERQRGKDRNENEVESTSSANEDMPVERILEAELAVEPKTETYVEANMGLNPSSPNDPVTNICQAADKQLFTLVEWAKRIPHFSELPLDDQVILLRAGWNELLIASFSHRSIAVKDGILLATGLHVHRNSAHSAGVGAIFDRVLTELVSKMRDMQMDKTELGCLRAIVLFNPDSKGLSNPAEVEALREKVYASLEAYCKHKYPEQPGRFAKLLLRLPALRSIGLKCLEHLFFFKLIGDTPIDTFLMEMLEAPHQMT

CN(C)C=O
inactive: Potency [1] | caspase-3 activation [2] 2.75% and 2.81% | outcome [3] | Potency [4] | Potency [5] | Potency [6] | Potency [7] | Potency [8] | Potency [9] | Potency [10] | Potency [11] | Potency [12] | Potency [13] | Potency [14] | Potency [15] | Potency [16] | Potency [17] | max response [18] 8.45% and -9.56% | activation [19] 0.683% and 0.177% and 0.0089%

C=Cc1ccccc1Cl
inactive: Potency [1] | caspase-3 activation [2] -1.24% | outcome [3] | Potency [4] | Potency [5] | Potency [6] | Potency [7] | Potency [8] | Potency [9] | Potency [10] | Potency [11] | Potency [12] | Potency [13] | Potency [14] | Potency [15] | Potency [16] | Potency [17] | max response [18] -6.96% | Potency [20] | activation [19] -0.0962%

O=[N+]([O-])c1cccc(Cl)c1Cl
inactive: Potency [1] | caspase-3 activation [2] 1.08% | outcome [3] | Potency [4] | Potency [5] | Potency [6] | Potency [7] | Potency [8] | Potency [9] | Potency [10] | Potency [11] | Potency [12] | Potency [13] | Potency [14] | Potency [15] | Potency [16] | Potency [17] | max response [18] 13.3% and -13.6% | Potency [20] | activation [19] 0.0517% and -0.399%

Nc1ccc(Cl)cc1Cl
inactive: Potency [1] | caspase-3 activation [2] 0.852% | outcome [3] | Potency [5] | Potency [6] | Potency [7] | Potency [8] | Potency [9] | Potency [10] | Potency [11] | Potency [12] | Potency [13] | Potency [14] | Potency [15] | Potency [16] | Potency [17] | max response [18] -0.389% and -0.876% | Potency [20] | activation [19] -1.04% and 0.693%

C=CCOC(=O)c1ccccc1C(=O)OCC=C
inactive: Potency [1] | caspase-3 activation [2] -1.58% | outcome [3] | Potency [5] | Potency [6] | Potency [7] | Potency [8] | Potency [9] | Potency [10] | Potency [11] | Potency [12] | Potency [13] | Potency [14] | Potency [15] | Potency [16] | Potency [17] | max response [18] -2.1% and -17.2% | Potency [20] | activation [19] -0.581% and 2.86%

COCC(=O)O
inactive: Potency [1] | caspase-3 activation [2] 0.941% | outcome [3] | Potency [4] | Potency [5] | Potency [6] | Potency [7] | Potency [8] | Potency [9] | Potency [10] | Potency [11] | Potency [12] | Potency [13] | Potency [14] | Potency [15] | Potency [16] | Potency [17] | max response [18] 8.65% and -6.69% | Potency [20] | activation [19] -1.91% and 0.0528%

Cc1ccc([N+](=O)[O-])cc1N
inactive: Potency [1] | caspase-3 activation [2] -0.45% | outcome [3] | Potency [5] | Potency [6] | Potency [7] | Potency [8] | Potency [9] | Potency [10] | Potency [11] | Potency [12] | Potency [13] | Potency [14] | Potency [15] | Potency [16] | Potency [17] | max response [18] -2.87% and -11.4% | Potency [20] | activation [19] 6.03% and 2.09%

O=C(O)c1ccc(O)cc1O
inactive: Potency [1] | caspase-3 activation [2] -0.639% and 0.659% | outcome [3] | Potency [4] | Potency [5] | Potency [6] | Potency [7] | Potency [8] | Potency [9] | Potency [10] | Potency [11] | Potency [12] | Potency [13] | Potency [14] | Potency [15] | Potency [16] | Potency [17] | max response [18] 1.87% | Potency [20] | activation [19] 0.974% and 0.552%

N#Cc1cccc(-c2ccc3ncnc(NCc4cccs4)c3c2)c1
active: Potency [4] 3160 nM

ClCCCl
inactive: Potency [1] | caspase-3 activation [2] 2.03% | outcome [3] | Potency [4] | Potency [5] | Potency [6] | Potency [7] | Potency [8] | Potency [9] | Potency [10] | Potency [11] | Potency [12] | Potency [13] | Potency [14] | Potency [15] | Potency [16] | Potency [17] | max response [18] -2.31% and -1.04% and -10.6% | Potency [20] | activation [19] 0.113% and 1.25% and 1.3%

O=NO
inactive: Potency [1] | caspase-3 activation [2] -1.69% and 0.278% | outcome [3] | Potency [4] | Potency [5] | Potency [6] | Potency [7] | Potency [8] | Potency [9] | Potency [10] | Potency [11] | Potency [12] | Potency [13] | Potency [14] | Potency [15] | Potency [16] | Potency [17] | max response [18] 16.8% and -9.55% | Potency [20] | activation [19] -0.432% and -1.54%

S=C1NC=NC2N=CNC12 (stereo not given)
active: Potency [6] 1580 nM
inactive: caspase-3 activation [2] 20.1% | Potency [4] | Potency [5] | Potency [7] | Potency [8] | Potency [9] | Potency [10] | Potency [11] | Potency [12] | Potency [13] | Potency [14] | Potency [15] | Potency [16] | Potency [17] | max response [18] -10.4% | Potency [20] | activation [19] -2.14%

— PubChem BioAssay (NCATS)
